Experimental findings from PubChem BioAssay (NCI) are described below.

The panel holds about 83,000 compounds, 20% with a hit somewhere; the sample as a whole holds those more often.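 For each line, cells grew in 96-well plates with the test compound present at a single concentration for 48 hours.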 Values without a mark were called inactive. Active and inactive are the calls of the source. Rule for the calls: active = growth percent below 10; inactive = the rest.

Assay in all cases: NCI-60 one-dose screen, 48 h (100 = growth as untreated, 0 = no growth, -100 = all killed)
What all share (settings): 10 µM unless noted

The test system of assay [1] is SK-MEL-2 melanoma.
The test system of assay [2] is EKVX NSCLC.
For assay [3], the system named is SN12C renal.
In assay [4] the test system is UO-31 renal.
Assay [5] relates to TK-10 renal.
Assay [6] deals with ACHN renal.
In assay [7] the test system is CAKI-1 renal.
Assay [8] deals with A498 renal.
Assay [9] has as its system CCRF-CEM leukemia.
In assay [10] the test system is MOLT-4 leukemia.

With `Cn1cc(-c2ccc3nc(-c4ccc(CC(=O)ONc5cc(C(C)(C)C)on5)cc4)cnc3c2)cn1`, the growth in assay [1] was 13%; in assay [2] it was 39.2%; in assay [3] it was 26.1%; in [4], 20.9%; in assay [5] it was 21.3%; in assay [6], 13.4%. For the same compound, the growth in assay [7] was 6.91% (active); in assay [8], 15.6%; in assay [9] it was 38.8%; in assay [10] it was 11.6%.
As to `CC1CN(S(=O)(=O)c2oc(-c3ccc(Cl)cc3)nc2C#N)CC(C)O1` (stereo not given), the growth is 75.5% in assay [1]; 101% in assay [2]; 85.5% in [3]; 90.4% in assay [4]; -54% (active) in [5]; 28.1% in [6]. Moreover, the growth in [7] is 91.2%; in [8], 78.7%; in assay [9] it was -2.97% (active); in assay [10], -10.6% (active).
As for `O=C(N/N=C/c1ccc(Cl)cc1)c1[nH]c2ccc(Cl)cc2c1-c1ccccc1`, the growth was -9.34% (active) in assay [1]; 40.7% in assay [2]; 28.1% in assay [3]; 24.7% in assay [4]; 51.8% in [5]; 28.4% in [6]. For the same compound, the growth was 20.9% in assay [7], 36.2% in [8], 19.3% in [9] and 33.7% in [10].
As to `CCCCCOC(=O)c1c(C)[nH]c(/C=C2\N=C(c3ccc[nH]3)C=C2OC)c1C`, the growth in assay [1] is -71.2% (active); in assay [2] it was 12.5%; in [3] it was 3.4% (active); in [4], -69.6% (active); in [5], 4.49% (active); in [6], -72.3% (active). Besides, the growth in [7] was -17.3% (active); in [8], -21% (active); in assay [9], -13.2% (active); in [10] it was 9.58% (active).
As to `CC(=O)/C(=C\c1c(-c2ccccc2)[nH]c2ccccc12)S(C)(=O)=O`, the growth was 59.9% in [1]; 50.4% in assay [2]; 33.4% in assay [3]; 51% in [4]; 42.7% in assay [5]; 50.2% in assay [6]. Moreover, the growth in [7] is 45.6%; in assay [8], 31.9%; in [9] it was 1.75% (active); in assay [10] it was -13.5% (active).
Turning to `CC(=O)O[C@H]1CC2CCC3C(CC[C@@]4(C)C3C[C@H]([N+]3(C)CCCCC3)[C@@H]4OC(C)=O)[C@@]2(C)C[C@@H]1N1CCCCC1` (stereo not given in full), the growth in assay [1] was 111%; in assay [2], 97.7%; in assay [3] it was 93%; in [4], 83.3%; in assay [5] it was 108%; in assay [6] it was 104%. For the same compound, the growth was 88.1% in [7], 111% in [8], 103% in assay [9] and 98.9% in [10].
In the case of `C=CCc1c(O)c(C(=O)/C=C/c2ccccc2)c(OC)c2ccoc12`, the growth in [1] was 11.5%; in assay [2] it was 64.6%; in assay [3] it was 57%; in assay [4] it was 50.9%; in [5] it was 38.8%; in [6] it was 51.7%. Moreover, the growth was 13.1% in assay [7], -10.9% (active) in assay [8], 21.3% in [9] and 15.3% in [10].
Turning to `COc1ccc(-c2cc(-c3ccc(Cl)cc3)c(C#N)c(=O)n2Cc2ccc(C(=O)Nc3ccccc3N)cc2)cc1`, the growth was 79.3% in assay [1]; 82.1% in [2]; 79.1% in assay [3]; 40.5% in [4]; 140% in [5]; 96.5% in [6]. For the same compound, the growth was 55.8% in assay [7], 84% in assay [8], 42.6% in assay [9] and 66.2% in assay [10].
In the case of `CCCC/C=C/[C@@H]1C[C@H]1CCO`, the growth is 98.7% in assay [1]; 101% in assay [2]; 94.3% in [3]; 87% in assay [4]; 96.4% in assay [5]; 104% in assay [6]. The growth in assay [7] was 98.9%; in [8], 102%; in [9], 101%; in assay [10], 103%.
`COc1cc2c(c(OC)c1OC)CCC(c1cccc(C(=O)Nc3cccc(Cl)c3)c1)O2` (stereo not given): the growth was 58.3% in assay [1]; 64.2% in assay [2]; 50% in assay [3]; 40.8% in [4]; 70.4% in [5]; 65.4% in assay [6]. Moreover, the growth in [7] is 84.8%; in assay [8], 6.84% (active); in [9], 37.8%; in [10], 30.4%.
Take `Cc1ccc2c(c1)=C/C(=C\c1cc(-c3ccccc3)oc1O)C(=O)N=2`: the growth in assay [1] is 114%; in [2], 92.6%; in [3], 106%; in [4], 100%; in assay [5], 97.6%; in [6] it was 105%. In addition, the growth was 91.1% in [7], 96.6% in assay [8], 100% in assay [9] and 90.6% in assay [10].
In the case of `CS(=O)(=O)c1ccc(-c2cnn3ccc(-c4cccc(S(=O)(=O)C5CC5)c4)nc23)cc1`, the growth in assay [1] was 49.4%; in assay [2] it was 67.4%; in [3], 55.3%; in assay [4] it was 49.8%; in assay [5], 45.8%; in assay [6] it was 54.7%. Also, the growth was 52.2% in [7], 30% in assay [8], 21.3% in assay [9] and 15.3% in [10].
For `O=C(CSc1oc(-c2ccccc2)nc1S(=O)(=O)c1ccccc1)Nc1ccc(F)cc1`, the growth in assay [1] is 87.6%; in assay [2], 78.2%; in [3] it was 89%; in assay [4] it was 76.8%; in assay [5], 91.8%; in assay [6], 80.2%. The growth in assay [7] is 73.1%; in assay [8], 82.6%; in [9], 84.7%; in [10], 73.3%.
For `COc1ccc(C(=O)c2cc3c(N)c(C(=O)Nc4ccc(C)cc4)sc3nc2C)cc1`, the growth was 56.1% in assay [1]; 40.8% in [2]; 37.2% in assay [3]; 41.2% in assay [4]; 61.3% in assay [5]; 46.8% in [6]. The growth in assay [7] was 28%; in assay [8], 14%; in assay [9] it was 15.7%; in assay [10], 20.5%.
With `COc1ccc2c(c1)CC[C@H](O)/C2=C/c1cc(OC)c(OC)c(OC)c1`, the growth in assay [1] was 43.5%; in assay [2], 38%; in assay [3], 37.6%; in assay [4], 34.3%; in assay [5], 66.6%; in assay [6] it was 26.4%. Besides, the growth in assay [7] was 30.5%; in assay [8], -9.18% (active); in assay [9], 5.74% (active); in [10] it was 13.5%.
With `C#COc1cccc(Nc2c(C#N)cnc3ncc(NC(=O)CCl)cc23)c1`, the growth is 12.4% [6.25 µM] in [1]; 52% [6.25 µM] in [2]; 17.3% [6.25 µM] in assay [3]; 41.1% [6.25 µM] in [4]; 26.8% [6.25 µM] in assay [5]; 32.4% [6.25 µM] in assay [6]. Further, the growth was 36.1% [6.25 µM] in assay [7], 56.7% [6.25 µM] in [8], -25.3% [6.25 µM] (active) in assay [9] and -2.02% [6.25 µM] (active) in assay [10].
`Clc1cccc(Nc2ncnc3ccc(-c4cnc5[nH]ccc5c4)cc23)c1`: the growth in assay [1] is 81.3%; in [2] it was 10%; in [3], 77.3%; in assay [4], 54.9%; in [5], 14.4%; in assay [6], 47.1%. For the same compound, the growth in assay [7] was 49%; in assay [8], 23.1%; in assay [9], 66.7%; in [10] it was 50.1%.
In the case of `Clc1cc(Cl)c(Cl)c(-c2nnc(SCc3ccncc3Br)o2)c1`, the growth in [1] was 91.8%; in [2] it was 84.5%; in assay [3], 92.3%; in [4] it was 67.4%; in assay [5] it was 117%; in assay [6] it was 94.4%. Moreover, the growth in assay [7] was 65.8%; in assay [8], 94.8%; in assay [9] it was 77.1%; in assay [10], 75.1%.
For the compound `N=C(N)c1ccc(-c2ccc(-c3ccc(Cl)cc3Cl)s2)cc1`, the growth is 104% in assay [1]; 63.5% in assay [2]; 16% in assay [3]; 21.8% in assay [4]; 110% in [5]; -28% (active) in assay [6]. In addition, the growth in assay [7] is -67.3% (active); in assay [8], 86.3%; in assay [9] it was -3.15% (active); in assay [10], -24.3% (active).
`O=C(CSc1nc2ccc([N+](=O)[O-])cc2[nH]1)Nc1ccc([N+](=O)[O-])cc1`: the growth in assay [1] was -5.26% (active); in assay [2] it was 20.3%; in assay [3], 9.04% (active); in assay [4] it was 9.43% (active); in assay [5], 31.8%; in assay [6], 21.4%. For the same compound, the growth in [7] was 12.7%; in assay [8] it was -6.66% (active); in [9] it was 16.8%; in assay [10] it was 5.72% (active).
`Clc1ccc2c(c1)C(c1c[nH]c3ccccc13)(c1c[nH]c3ccccc13)CCO2`: the growth was -52% (active) in [1]; 81.9% in assay [2]; 85.3% in assay [3]; 54.2% in assay [4]; -43.1% (active) in assay [5]; 76.8% in [6]. Moreover, the growth in assay [7] was 78.2%; in [8], 101%; in assay [9], 45.1%; in assay [10], 32.4%.
Turning to `CN1CCN(C(=O)c2ccc(NC(=O)c3cc4c(nn3)NCCN4Cc3cc(Cl)ccc3Cl)cc2)CC1`, the growth was 78.8% in [1]; 85.8% in assay [2]; 74.9% in assay [3]; 60.5% in [4]; 92.1% in assay [5]; 75.1% in [6]. Moreover, the growth was 75.1% in assay [7], 43.7% in [8], 42% in assay [9] and 39.6% in assay [10].
In the case of `CCN(CC)CCn1c2ccc(OC)cc2c2sc3cc(OC)ccc3c(=O)c21`, the growth in [1] was 63.5%; in assay [2] it was 41.3%; in assay [3], 24.6%; in assay [4], 8.29% (active); in assay [5], 49.2%; in [6], -38.8% (active). The growth in assay [7] was 48.3%; in [8], 15.6%; in assay [9], 15%; in assay [10], 3.81% (active).
Turning to `CCCCCCCCCCCCCCCCCCOc1ccccc1CC(=O)OCC[N+](C)(C)C`, the growth in assay [1] was 64.8%; in assay [2] it was 46.9%; in assay [3] it was 10%; in assay [4], 61.3%; in [5], 18%; in assay [6], 55.8%. For the same compound, the growth is 9.52% (active) in assay [7], 45.1% in [8], 5.24% (active) in [9] and -7.37% (active) in assay [10].
In the case of `Cc1ccccc1/C=C/C(=O)c1cccc(OCCCCOc2cccc(C(=O)/C=C/c3ccccc3C)c2)c1`, the growth in assay [1] was 103%; in assay [2] it was 94.6%; in [3] it was 90.7%; in assay [4], 80.7%; in assay [5], 101%; in assay [6], 101%. Also, the growth in assay [7] is 86%; in assay [8] it was 86%; in assay [9], 104%; in [10], 94.5%.
Turning to `Cn1c(=O)cc2c3c(c(NCCCO)ccc31)C(=O)c1ccccc1-2`, the growth in [1] is 73.9%; in [2] it was 73.2%; in assay [3], 46.8%; in assay [4], 13.1%; in assay [5] it was 29.1%; in assay [6], 25.3%. Further, the growth in assay [7] was 44.7%; in assay [8], 64.2%; in assay [9], 48.3%; in [10], 19.2%.
For the compound `O=C(c1nn(-c2ccccc2)c2c1CC(NCc1ccc(F)cc1)CC2)N1CCCCC1` (stereo not given), the growth was 103% in assay [1]; 97.6% in [2]; 105% in assay [3]; 74.2% in [4]; 92.5% in assay [5]; 104% in [6]. Besides, the growth in assay [7] was 85%; in assay [8], 120%; in [9], 108%; in [10], 73.5%.
